High-throughput results (PubChem)
Peg3 prom inh: Peg3 promoter activity inhibition; hit rate 1.7% among 360,000; inhibition, % at 20 µM; HeLa PEG-Prom luciferase reporter, luminescence, overnight; AID 588405;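 active = inhibition of at least 50% at 20 µM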
KKLEB tox: CF airway cell cytotoxicity counter-screen; activity change (cytotoxicity), % at 5 µM; AID 602141; hit rate 0.36% among 360,000; KKLEB CF airway cells viability, ATPlite luminescence, overnight; stronger effect = lower value; cells stimulated with P. aeruginosa culture filtrate;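 active = corrected activity change at or below -50% at 5 µM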
CF NFkB inh: inhibitors of cystic fibrosis induced NF-kB; inhibition, % at 5 µM; hit rate 0.86% among 360,000; KKLEB NF-kB-GFP reporter, PAF-induced, GFP fluorescence overnight;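 active = at least 50% inhibition at 5 µM, scaled per plate between neutral and stimulator controls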;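 also: PAF is a Pseudomonas aeruginosa culture filtrate used as stimulus; plate controls were PAF-stimulated DMSO wells for no effect and unstimulated DMSO wells for full effect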
TROY signal inh: TROY signaling inhibition. inhibition, % at 10 µM. Q293 LMP1-TROYcd NF-kB luciferase reporter, 4 h. hit rate 0.98% among 360,000;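 active = compounds whose plate-normalised and pattern-corrected inhibition of the luciferase reporter signal at the single screening dose is 50% or more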
TWEAK Fn14 block: TWEAK-Fn14 signaling inhibition; hit rate 2% among 360,000; AID 1159606; inhibition, % at 10 µM; TWEAK-stimulated Fn14 reporter cells, luciferase luminescence, 8 h; in the data active = inhibition above about 50%
HIF-2a block: HIF-2a inhibition; 786-0 RCC cells HIF-2a reporter, luciferase luminescence, overnight; hit rate 0.72% among 360,000; inhibition, % at 18.8 µM;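 active = inhibition of the luminescence signal of 40% or more relative to plate controls, in a single-dose primary screen at 18.75 µM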
Active calls of the source: *; . = not tested or not shown. This is a sample that favours compounds with a hit; in the whole collection about 4% have one here.

SMILES	Peg3 prom inh	KKLEB tox	CF NFkB inh	TROY signal inh	TWEAK Fn14 block	HIF-2a block
O=c1[nH]ncc(N2CCCCC2)c1Cl	-11	-5	1	-10	4	6
O=C(CCS(=O)(=O)c1ccccc1)Nc1nc2c(s1)COc1ccccc1-2	92*	4	8	-14	15	-43
COc1cccc(-c2nnc(SC(C(=O)c3c[nH]c4ccccc34)c3ccccc3)n2C)c1 (configuration not stated)	53*	-13	10	25	51*	24
CC1(C)C(=O)OC(C(=O)c2ccc(Cl)cc2)C(C)(C)C1=O (configuration not stated)	-8	4	-10	12	15	10
O=[N+]([O-])c1cccc2cnccc12	-6	-9	6	4	16	10
COC(=O)c1cccc(Nc2nc(-c3cccnc3)nc3ccccc23)c1	43	-12	34	-3	44	-5
Cc1ccc(NC(=O)COc2ccc(N(C)C(=O)C(C)(C)C)cc2)cc1S(=O)(=O)N1CCCCC1	37	-4	15	39	69*	11
COc1ccc(S(=O)(=O)N2CCC(C(=O)Oc3c(OC)cccc3OC)CC2)cc1OC	-4	-8	14	8	-18	8
Cc1[nH]c(=O)[nH]c(=O)c1NC(=O)CSc1ncccc1-c1nc2ccccc2[nH]1	-6	-1	8	54*	44	-52
CC(C)(C)C(=O)NC(=S)NNC(=O)c1ccc(-c2ccccc2)cc1	40	-18	56*	10	-43	-12
C/C(=N\NC(=O)c1ccc(CN2CCc3ccccc3C2)cc1)c1ccccc1O	-32	-2	0	38	83*	-75
O=C(Nc1ccc(N2CCCCC2)cc1)c1ccc([N+](=O)[O-])o1	106*	-37	96*	24	45	34
N#Cc1c2ccc(O)cc2n2ccccc12	-64	10	71*	6	56*	18
COc1nc(NCCc2ccc(OC)c(OC)c2)nc(OC)n1	8	2	1	-2	-12	13
COc1ccc(OC)c(/C=N/n2c(C)nc3ccccc3c2=O)c1	11	-6	5	-30	-14	6
COc1cc2cc(NC(C)=O)cc(NCc3ccccc3)c2cc1OC	12	2	-20	59*	-6	14
O=C1COc2cc(S(=O)(=O)CCC(=O)N3CCCCC3)c(Cl)cc2N1	0	2	6	3	98*	7
O=C(Nc1cccc(S(=O)(=O)Nc2ccccc2F)c1)c1ccc2ccccc2n1	-17	4	-9	16	33	-26
O=[N+]([O-])c1ccc(COc2ccc(-c3[nH]ncc3-c3ccc(Cl)cc3)c(O)c2)cc1	35	3	-12	23	51*	-25
O=C(CCN1C(=O)S/C(=C\C=C\c2ccccc2)C1=O)Nc1ccc(O)cc1	6	2	-120	-6	58*	-267
COc1ccc(C2c3c(ncn(CCCO)c3=N)Oc3ccc4ccccc4c32)cc1 (configuration not stated)	82*	-11	8	-8	-31	18
COCCn1c(=NC(=O)c2ccc(S(=O)(=O)N3CCc4ccccc4C3)cc2)sc2cc(S(N)(=O)=O)ccc21	26	-7	0	-6	16	27
Cc1cccc(S(=O)(=O)Nc2nc3ccccc3nc2NCC2CCCO2)c1 (configuration not stated)	-1	-9	10	11	3	6
C=CCc1cccc(/C=N/NC(=O)CNc2cccc3ccccc23)c1O	27	-7	4	46	69*	0
C=CC(=O)Nc1ccc(CN2C(=O)N(c3c(Cl)c(OC)cc(OC)c3Cl)Cc3cnc(NCCCCN(CC)CC)nc32)cc1	52*	-35	34	-14	8	32
SMILES	Peg3 prom inh	KKLEB tox	CF NFkB inh	TROY signal inh	TWEAK Fn14 block	HIF-2a block
CCOC(=O)N1CCN(c2ncnc3c2cnn3-c2ccc(OC)cc2)CC1	-35	12	7	.	46	-86
O=C(NC1(C(F)(F)F)NC(=O)N(Cc2ccco2)C1=O)c1cccs1 (configuration not stated)	16	19	8	2	22	10
Cc1ccccc1-n1c(C)cc(/C=C(\C#N)C(=O)NCC2CCCO2)c1C (configuration not stated)	-181	-17	3	59*	56*	-174
CCC(C)C(=O)Nc1cc(C(=O)OC)cc(C(=O)OC)c1 (configuration not stated)	6	-5	7	5	21	-7
O=C(CN1CCOCC1)Nc1nc(-c2ccccc2)cs1	-30	1	-11	5	23	-20
O=C(NCc1cccnc1)c1cc(C2CCCCN2C(=O)c2ccc(Cl)cc2)on1 (configuration not stated)	-6	4	-18	10	-22	0
O=C(O)c1cc(-c2ccccc2)n(-c2ccc(F)cc2)n1	78*	1	-22	16	-4	25
CC(=O)OCC(O)C1(O)CCC2C3CCC4=CC(=O)CCC4(C)C3C(O)CC21C (configuration not stated)	-8	-3	42	-3	-19	12
Cc1ccc(CNC(=O)CN(C(=O)C2(C)CC(=O)N=C3C=CC=CN32)c2cccc(C)c2C)cc1 (configuration not stated)	16	-20	8	16	13	6
O=C(NC1CCOC1=O)OCc1ccccc1 (configuration not stated)	-1	5	-10	-8	-13	6
CC(C)(C)NC(=O)CSc1nsc(SCC(=O)NC(C)(C)C)c1C#N	18	5	-17	-1	-20	2
Cn1c(-c2ncc(F)cc2F)cc2onc(-c3c(F)cccc3Cl)c2c1=O	-291	-2	4	-27	-17	-212
COC(=O)c1[nH]c2ccccc2c1Sc1ccccc1	36	-10	-12	5	-2	8
c1ccc(-c2nc(-c3ccccn3)nc(-c3ccccn3)n2)nc1	25	-15	-8	4	-1	10
O=[N+]([O-])c1c(NCCCO)cc(N2CCCCCC2)c2nonc12	22	4	-9	3	-10	10
CNc1ccc(/C=C/C(=O)c2cccc3ccccc23)cc1[N+](=O)[O-]	67*	-36	14	-16	13	-63
NC1=NS(=O)(=O)NC1c1cccc(Cl)c1 (configuration not stated)	6	-1	-7	1	82*	16
CC(=O)Nc1ccc2c(CSc3nnc(N)s3)cc(=O)oc2c1	-4	-3	-18	-10	-4	6
O=C1NC(=Nc2ccccc2Cl)S/C1=C\c1cccc([N+](=O)[O-])c1O	-12	-12	0	3	5	-84
CC(=O)OCC(=O)[C@@]1(O)CC[C@H]2[C@@H]3CCC4=CC(=O)CC[C@]4(C)[C@H]3[C@@H](O)C[C@@]21C	6	9	64*	17	1	31
